Each structure is given as a SMILES string. About 18,000 (4.4%) of roughly 410,000 compounds were called active. About 7% were inconclusive and are not listed. Rule as the data show it: active = activity change below about -60%; inconclusive = no clear call, values can overlap the other calls; inactive = above about -39%. This excerpt belongs to a sample that is enriched for actives.
% is scaled to controls: 0 for no effect and ±100 for the full control effect.

The nature of the assay: qHTS Assay for inhibitors of the human cytomegalovirus (HCMV). Conditions: HFF cells, HCMV-luciferase reporter, 72 h; at 57.5 µM; active compounds read low. The gist of the method: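 Screen run at 2 compound doses on HFFs infected with reporter HCMV, MOI 1 PFU/cell. Luciferase activity from cell lysates at 72 h post infection gave inhibition relative to buffer-only and Salinomycin wells.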
(In general: Quantitative high-throughput screening tests each substance at several concentrations.)
Turning to `Fc1ccc(CN2CCc3nc(Nc4ccccc4)ncc3C2)cc1F`, the activity change, negative = inhibition was -18.4% (inactive).

As to `COc1ccc(N2C(=O)CS(=O)(=O)C23C(=O)N(Cc2ccc(C)cc2)c2ccccc23)cc1Cl` (stereo unspecified), the activity change, negative = inhibition was -12.4% (inactive).

On to `CCC(=O)Nc1cccc(C(=O)OCc2cc(=O)n3nc(CC)sc3n2)c1`, for which the activity change, negative = inhibition was -14.2% (inactive).

Regarding `COc1cccc(C(=O)N(Cc2cccc(Cl)c2)Cc2ccco2)c1`, the activity change, negative = inhibition was -7.17% (inactive).

On to `CCOc1ccccc1NC(=O)NC1CCCCCCC1`, for which the activity change, negative = inhibition was -14.2% (inactive).

On to `Cc1ccccc1NC(=O)Cn1c(=O)n(CCCCC(=O)NCc2ccccc2Cl)c(=O)c2ccccc21`, for which the activity change, negative = inhibition was 0.203% (inactive).

Consider `CCOc1ccc(Cl)cc1-c1cc(C(=O)NCc2cccs2)[nH]n1`, for which the activity change, negative = inhibition was 8.26% (inactive).

On to `COC(=O)[C@@H]1[C@@H](CO)[C@@H]2Cn3c(ccc(Br)c3=O)[C@H]1N2C(=O)c1cnccn1`, for which the activity change, negative = inhibition is 13.3% (inactive).

Regarding `CCCCCn1nnnc1C1c2ccccc2C(=O)N1Cc1ccco1` (stereo unspecified), the activity change, negative = inhibition was -25.7% (inactive).

For the compound `COc1ccc(CC(=O)Nc2ccc3c(c2)CCC3)cc1S(=O)(=O)N1CCOCC1`, the activity change, negative = inhibition was -10.6% (inactive).

Regarding `CC1=C(C(=O)N2CCN(c3cccc(C(F)(F)F)c3)CC2)C2(CCCCC2)OC1=O`, the activity change, negative = inhibition is 30.4% (inactive).

For `O=C(Cn1cc(-c2nnnn2-c2ccc(Cl)cc2)c(=O)c2ccccc21)c1ccccc1`, the activity change, negative = inhibition is -9.79% (inactive).

As to `O=C(Nc1ccc(S(=O)(=O)NCC2CCCO2)cc1)c1ccc(F)cc1` (stereo unspecified), the activity change, negative = inhibition was -71.5% (active).

Regarding `COC(=O)CNC(c1ccccc1Cl)c1cc(Br)ccc1NC(=O)CCN1CCOCC1` (stereo unspecified), the activity change, negative = inhibition was -21.3% (inactive).

As to `Cc1cccc(OCCCC(=O)Nc2sc3c(c2C(N)=O)CCC(C)C3)c1` (stereo unspecified), the activity change, negative = inhibition was -6.01% (inactive).

`CCOC(=O)C1CCN(C(=O)Nc2cccc(OC)c2)CC1`: the activity change, negative = inhibition is 5.16% (inactive).

As to `COc1ccc(CC(=O)Nc2nnc3n2CCS3)cc1OC`, the activity change, negative = inhibition was 1.77% (inactive).

`COc1ccccc1CNCc1ccc(C(=O)O)s1`: the activity change, negative = inhibition was -9.76% (inactive).

As for `CC(C)(C)OC(=O)N1CCC(c2c(C(=O)N3CCc4ccccc4C3)cnn2-c2ccc(F)cc2)CC1`, the activity change, negative = inhibition is 6.95% (inactive).

Take `O=C(c1cccs1)c1cn(CCOc2ccc(Cl)cc2)c2ccccc12`: the activity change, negative = inhibition is -4.55% (inactive).

For `O=C1c2ccccc2C(Nc2ccc3c(c2)OCCO3)N1Cc1ccco1` (stereo unspecified), the activity change, negative = inhibition is -60.9% (active).

Regarding `Oc1ccccc1-c1nc(/C=C/c2ccc(F)cc2)no1`, the activity change, negative = inhibition was 94.7% (inactive).

With `CC(C)(C)c1cc(C(=O)N/N=C/c2ccc([N+](=O)[O-])s2)n[nH]1`, the activity change, negative = inhibition was -73.9% (active).

Consider `CCCCN(C)C(=O)c1ccc2c(c1)N(CC)C(=O)c1ccccc1S2(=O)=O`, for which the activity change, negative = inhibition is -8.24% (inactive).

In the case of `O=C(c1ccc(Cl)cc1)c1ccc(OCC(O)CN2CCCCC2)cc1` (stereo unspecified), the activity change, negative = inhibition was -63.1% (active).

For `COc1ccccc1-c1noc(CSc2nc(C)cc(=O)[nH]2)n1`, the activity change, negative = inhibition is -61.9% (active).

In the case of `O=C(CSc1ccsc1[N+](=O)[O-])N1CCCCC1`, the activity change, negative = inhibition is 3.43% (inactive).

For `COc1ccc(NC(=O)Cn2c(=O)cc(C)c3c(C)nn(-c4cccc(Cl)c4C)c32)cc1OC`, the activity change, negative = inhibition was -103% (active).

In the case of `C=CS(=O)c1sc(Cl)c(N2CCOCC2)c1[N+](=O)[O-]` (stereo unspecified), the activity change, negative = inhibition is -29.1% (inactive).

With `N#Cc1ccc(CSc2nnc(-c3ccccn3)n2-c2ccc(Cl)cc2)cc1`, the activity change, negative = inhibition was -9.16% (inactive).

In the case of `O=C(O)c1ccc(Cn2c(SCc3ccc(F)cc3)nc3ccncc32)cc1`, the activity change, negative = inhibition was 0.974% (inactive).

In the case of `Cc1ccc(CNC(=O)CSc2c(C)cnc3c2c(=O)n(C)c(=O)n3C)cc1`, the activity change, negative = inhibition was -25% (inactive).

As to `CCCOc1ccccc1C1CC(=O)Nc2cc3c(cc21)OCO3` (stereo unspecified), the activity change, negative = inhibition was -61.8% (active).

In the case of `COc1cc(Br)cc2cc(S(=O)(=O)c3ccccc3)c(=O)oc12`, the activity change, negative = inhibition is 14.3% (inactive).

Take `COc1ccc(CCNC(=O)CCCn2c(=O)c3ccccc3n(Cc3ccc(F)cc3Cl)c2=O)cc1OC`: the activity change, negative = inhibition is 12.1% (inactive).

Consider `CCOc1ccccc1NC(=O)COc1ccc(S(=O)(=O)N2CCCC2)cc1`, for which the activity change, negative = inhibition is -21% (inactive).

For `O=C1Cc2cc(S(=O)(=O)Nc3ccc(OC(F)(F)F)cc3)cc3c2N1CCC3`, the activity change, negative = inhibition was 14.6% (inactive).

On to `CC(C)(C)c1nnc2sc(SCC(O)=C(C#N)c3nc4ccccc4[nH]3)nn2c1=O`, for which the activity change, negative = inhibition is -4.66% (inactive).

On to `Cc1c(C(=O)N(C)C)sc2c1c(=O)n(-c1ccc(F)cc1)c(=O)n2CC(=O)N(C)c1ccccc1`, for which the activity change, negative = inhibition is 7.53% (inactive).

Turning to `O=C(Nc1ccc(OCC(=O)N2CCOCC2)cc1)c1cc(F)c(F)cc1Cl`, the activity change, negative = inhibition was 4.25% (inactive).

As to `O=S(=O)(NCC1CN(S(=O)(=O)c2ccc3c(c2)OCCO3)C1)c1c(F)cccc1F`, the activity change, negative = inhibition was -3.7% (inactive).

Regarding `O=C(Nc1nc2ccc(F)cc2s1)c1nc(SCc2ccccc2F)ncc1Cl`, the activity change, negative = inhibition was 7.44% (inactive).

For `COc1ccc(-c2nc(S(=O)(=O)c3ccccc3)c(N3CCCCC3)o2)cc1`, the activity change, negative = inhibition is -14.3% (inactive).

For the compound `CSc1ncccc1C(=O)NCC(c1ccco1)N1CCCCC1` (stereo unspecified), the activity change, negative = inhibition was -4.3% (inactive).

As to `S=c1c2[nH]cnc2ncn1CCSc1ncnc2nc[nH]c12`, the activity change, negative = inhibition is -16% (inactive).

On to `Cc1cc(C)c(OCCN2CC(C)OC(C)C2)c(Br)c1` (stereo unspecified), for which the activity change, negative = inhibition is -20% (inactive).

Turning to `CCCNC(=S)N1CCC(NC(=O)C23CC4CC(CC(C4)C2)C3)CC1`, the activity change, negative = inhibition is 20% (inactive).

Turning to `Cc1cc(-c2ccc(S(=O)(=O)N3CCc4ccccc4C3)s2)on1`, the activity change, negative = inhibition was -77.4% (active).

On to `Cc1nc(Nc2ccccc2F)c2nnn(Cc3ccccc3Cl)c2n1`, for which the activity change, negative = inhibition was 33.3% (inactive).

Regarding `Cc1cc(NC(=O)COn2nnc3ccccc32)no1`, the activity change, negative = inhibition was 29.8% (inactive).

Consider `COc1cc(C(=O)N2CCN(C(=O)COc3cccc(C)c3)CC2)cc(OC)c1OC`, for which the activity change, negative = inhibition is 28.1% (inactive).

On to `CCc1nn(CC(=O)Nc2cccc(C)c2C)c(=O)c2cc3sccc3n12`, for which the activity change, negative = inhibition was -1.56% (inactive).

Regarding `COc1cc(C(=O)NCc2ccncc2)cc(Br)c1OCc1ccccc1`, the activity change, negative = inhibition was -62.2% (active).

As for `CC1CCN(S(=O)(=O)c2ccc3c(ccn3CCC(=O)NCc3ccc(N(C)C)cc3)c2)CC1`, the activity change, negative = inhibition is 5.8% (inactive).

As to `N#CCc1ccc(NC(=O)c2ccccc2C(=O)Nc2ccc(CC#N)cc2)cc1`, the activity change, negative = inhibition is -72.2% (active).

With `CC(=O)Nc1ccc(-c2csc(NC(=O)Nc3ccccc3)n2)cc1`, the activity change, negative = inhibition is -99.1% (active).
